Experimental data as given in PubChem BioAssay (NCI).
About 83,000 compounds went through this panel and 20% of them were active in at least one assay; those are over-represented in the sample as a whole.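 Results are percent growth after 48 hours of single-concentration exposure. 100 means growth as in untreated cells, lower positive values show inhibition; negative values down to -100 show cell death.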 A number with no mark means an inactive call. Activity calls are given as the source filed them. The calls were made as follows: active = growth percent below 10; inactive = the rest.

Tests used:
Assay in all cases: NCI-60 one-dose screen, 48 h (100 = growth as untreated, 0 = no growth, -100 = all killed)
Settings in all cases: 10 µM
HCT-15 colon = test system: HCT-15 colon
HT29 colon = test system: HT29 colon
SNB-75 CNS = test system: SNB-75 CNS
SNB-19 CNS = test system: SNB-19 CNS
U251 CNS = test system: U251 CNS
PC-3 prostate = test system: PC-3 prostate
SK-MEL-5 melanoma = test system: SK-MEL-5 melanoma
UACC-62 melanoma = test system: UACC-62 melanoma
SK-MEL-28 melanoma = test system: SK-MEL-28 melanoma
SK-MEL-2 melanoma = test system: SK-MEL-2 melanoma
EKVX NSCLC = test system: EKVX NSCLC
UO-31 renal = test system: UO-31 renal
TK-10 renal = test system: TK-10 renal
ACHN renal = test system: ACHN renal
CAKI-1 renal = test system: CAKI-1 renal
A498 renal = test system: A498 renal
CCRF-CEM leukemia = test system: CCRF-CEM leukemia
MOLT-4 leukemia = test system: MOLT-4 leukemia
SN12C renal = test system: SN12C renal
LOX IMVI melanoma = test system: LOX IMVI melanoma

| SMILES | growth (HCT-15 colon) | growth (HT29 colon) | growth (SNB-75 CNS) | growth (SNB-19 CNS) | growth (U251 CNS) | growth (PC-3 prostate) | growth (SK-MEL-5 melanoma) | growth (UACC-62 melanoma) | growth (SK-MEL-28 melanoma) | growth (SK-MEL-2 melanoma) | growth (EKVX NSCLC) | growth (UO-31 renal) | growth (TK-10 renal) | growth (ACHN renal) | growth (CAKI-1 renal) | growth (A498 renal) | growth (CCRF-CEM leukemia) | growth (MOLT-4 leukemia) | growth (SN12C renal) | growth (LOX IMVI melanoma) |
| --- | --- | --- | --- | --- | --- | --- | --- | --- | --- | --- | --- | --- | --- | --- | --- | --- | --- | --- | --- | --- |
| COc1ccc(OC)c(/C=N/NC(=O)c2ccc3nc(-c4ccc(Cl)cc4)[nH]c3c2)c1 | 41.8% | 79.7% | 72.8% | 54.3% | 74.3% | 41.5% | 31.2% | 75.7% | 85.4% | 103% | 57.5% | 68% | 89.1% | 46.9% | 61.6% | 43.8% | 43.9% | 41.1% |  |  |
| COc1ccc(-c2c(N)c(=O)n(C)c3ccccc23)cc1 | 49.7% | 59.9% | 75.4% | 62.1% | 47.8% | 46.9% | 57.7% | 38.1% | 86.5% | 77.4% | 52.4% | 29.7% | 118% | 59.4% | 62.1% | 110% |  | 37.3% | 52.8% |  |
| Cc1ccc2nc3c(nc2c1)c1cc(I)ccc1n3CCN(C)C | 10.1% | 14.4% | 30.6% | 24.9% | 24.2% | 26% | 48.1% | 59.1% | 11.9% | 52.2% | 30.9% | 8.11% (active) | 48.9% | 6.64% (active) | 8.68% (active) | 62.9% | 32.7% | 10% | 21.4% |  |
| Cc1ccc(/C(N)=N/c2sc(-c3ccccc3)nc2-c2ccccc2)cc1 | 46.1% | 50.6% | 82.4% | 97.3% | 75.1% | 90.6% | 89.2% | 74.6% | 81.5% | 90.7% | 74.2% | 69.9% | 100% | 76.3% | 59.8% | 91.1% | 26.7% | 51.5% |  |  |
| O=C1Nc2ccc(Cl)cc2/C1=C/c1cccc(OCc2ccccn2)c1 | -66.8% (active) | -63.8% (active) | 34.8% | 0.791% (active) | -90.7% (active) | -9.7% (active) | -47.3% (active) | -81.2% (active) | -49.2% (active) | -50.6% (active) | 10.7% | 8.26% (active) | 10.5% | -40.3% (active) | -7.95% (active) | 95% | -23.1% (active) | 4.5% (active) | -50.6% (active) |  |
| CC1=C(C(=O)OC(C)C)C(c2ccc(O)cc2)NC(=S)N1 (stereo not given) | 102% | 108% | 217% | 101% | 102% | 94.7% | 106% | 93.4% | 109% | 99.2% | 92.5% | 96.2% | 95.5% | 109% | 98% |  | 101% | 94.8% |  |  |
| COc1ccc(-c2cc(C(=O)N=Nc3c(O)[nH]c4ccc(Br)cc34)c3ccccc3n2)cc1 | -60.8% (active) | -1.14% (active) | 108% | -3.47% (active) | -67.7% (active) | 23.1% | 84.8% | 32.6% | 65.9% | 122% | 44.4% | 43.2% | 97.8% | 24.5% | 57.1% | 143% | 18.9% | 4.15% (active) | 5.56% (active) |  |
| CO[C@H]1CSS[C@@H]1Cn1nc(-c2ccc(Oc3ccccc3)cc2)c2c(N)ncnc21 | 22.1% | 17.2% | 104% | 29.6% | 24.6% | 41.2% | -4.24% (active) | -69.5% (active) | -35.8% (active) | -34% (active) | 18% | 17.7% | 0.0625% (active) | 10% | 11.3% | 92.8% | -16% (active) | -20.6% (active) | 24.6% |  |
| COc1ccc2c3nc4cc(C)c(C)cc4nc3n(CCN(C)C)c2c1 | 1.95% (active) | 31.4% | 21.5% | 9.9% (active) | -73.1% (active) | 21.2% | -80.7% (active) | 3.37% (active) | -63.9% (active) | -4.58% (active) |  | -67.2% (active) | 15.6% | -64% (active) | -67.5% (active) | 65.4% | 20.1% | 4.84% (active) | -15.6% (active) |  |
| COc1cc2c3c(n(CCCN4CCOCC4)c(=O)c2cc1OC)-c1nc2c(cc1C3=O)OCO2 | 41.5% | 7.3% (active) | 49.9% | 15% | -18.9% (active) | 43.6% | -6.78% (active) | -8.82% (active) | 66.1% | 111% | 48.8% | 15.3% | 79.5% | -11.7% (active) | 6.77% (active) | 76.9% | 14.4% | 24.7% | 8.3% (active) |  |
| C=C1CCC2C3(C)COC(c4c(F)cccc4F)OC3CCC2(C)C1C/C=C1/C(=O)OCC1O (stereo not given) | -18.7% (active) | 3.23% (active) | 23.2% | -7.73% (active) | -94.2% (active) | 5.05% (active) | -65.5% (active) | -4.04% (active) | -51.2% (active) | -44.7% (active) | 3.87% (active) | -91.6% (active) | -23.2% (active) | -97.8% (active) | 2.15% (active) | 141% | 13.9% | 11.4% | -24.1% (active) |  |
| c1ccc(C(=C(c2ccc(OCCN3CCCCC3)cc2)c2ccc(OCCN3CCCCC3)cc2)C2CCCC2)cc1 | 34.6% | -96.2% (active) | -24.5% (active) | -96.8% (active) |  | -37.1% (active) | -100% (active) | -97.1% (active) | -75.6% (active) | -90.2% (active) | 21.4% | 89.5% | 16.6% | 80.3% | 76.1% | 102% | -60.4% (active) |  | -8.67% (active) | -100% (active) |
| Nc1cccnc1/C=N/NC(=S)NCCNC(=O)c1ccc(-n2nc(-c3ccccc3O)nc2-c2ccccc2O)cc1 | 17.9% | -42.8% (active) | 48.1% | 13.2% |  | 9.05% (active) | -42% (active) | -62.6% (active) | 14.8% | -4.94% (active) | 2.53% (active) | -3.95% (active) | 12.3% | 2.89% (active) | 4.97% (active) | 73.7% | -6.46% (active) | 11.8% | 5.7% (active) | -45.2% (active) |
| Cc1cccc(NC(=O)CSc2nc3ccc(F)cc3c(=O)n2-c2ccc(Cl)cc2)c1C | 70.5% | 76.3% | -20.7% (active) | 7.05% (active) | 48.8% | 68.9% | 88.2% | 80.8% | 74.3% | 73.1% | 75% | 39.6% |  | 37.8% | -21.6% (active) | 108% | 94.4% | 81.3% |  |  |
| O=C(Nc1ccc(I)cc1F)c1cc(-c2ccc(F)cc2F)ccc1O | 5.34% (active) | 17% | -23.7% (active) | 11.3% | 4.61% (active) | 2.22% (active) | -75.3% (active) | -14.4% (active) | 4.38% (active) | -39.9% (active) | 0.815% (active) | -0.556% (active) | 19.9% | -5.83% (active) | -21% (active) | -21.3% (active) |  | -0.655% (active) |  |  |
| O=C(CSc1nnc(-c2c[nH]c3ccccc23)n1-c1ccccc1)c1ccc(Br)cc1 | 44% | 57.4% | 38.8% | 70.2% | 61.6% | 46.2% | 17.2% | 35.2% | 34.9% | -19.5% (active) |  | 26% | 64.9% | 37.4% | 44.3% | 36% | 86.4% | 92.2% | 72.9% |  |
| O=C(Cc1ccc2c(c1)CN(C1CCC(=O)NC1=O)C2=O)NCCc1ccccc1 (stereo not given) | -0.692% (active) | 31.3% | 1.96% (active) | 15.6% | 67.8% | 11.9% | -54.2% (active) | 53.7% | 37.4% | 26% | 67.2% | -10.4% (active) | 45.8% | 48.9% | 63.6% | 1.53% (active) |  | -13.2% (active) | 8.84% (active) |  |
